Bioassay records as filed in PubChem BioAssay.
Hits are enriched below; roughly 11% of the tested compounds scored in any of these assays.
HEK cytotox – cytotoxic compounds in HEK 293 cells. HEK 293 viability, ATP luminescence (CellTiter-Glo), 48-72 h. Potency, µM (titrated, usually from 115 µM), without a hit: at the top dose activity change, negative = cytotoxicity, actives largely listed as inhibitors. actives 6.6% (n = 94,000); active means well fitted curve in the direction sought with a large enough effect; inconclusive means small, poorly fitted or top-dose-only effect, or another doubt; inactive means no such curve, though single readings can be large; an effect the other way counts as inactive or inconclusive; further: on the % scale 0 is the no-effect control and ±100 the full control effect; nearly all actives have a fitted effect of over 60% in size
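Luminescence from cellular ATP, measured with CellTiter-Glo, indicates HEK 293 viability. Cells plated at 250 cells/well are treated with compound for 48 or 72 hr at 37 degree Celsius before reagent addition.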
hNpr1 antagonist – antagonists of human natriuretic peptide receptor Npr1; AID 1347048; actives 1.6% (n = 76,000); HEK293 hNpr1 GloSensor cGMP, ANP-stimulated luminescence; P16066; Potency, µM (doses to about 46.3 µM), inactives show top-dose activity change, negative = inhibition, actives largely listed as inhibitors; further: on the % scale 0 is the no-effect control and ±100 the full control effect; nearly all actives have a fitted effect of over 60% in size
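Compound pre-incubated 30 min at room temperature on GloSensor-loaded HEK293 cells stably carrying hNpr1 and the pGS-40F cGMP biosensor. Stimulation uses hNppA at 0.1 nM final; luminescence is taken at baseline and 20 min post-agonist.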
FLuc inh – blocks purified firefly luciferase enzyme activity | P08659 | purified P. pyralis luciferase, luminescence, biochemical | Potency, µM (titrated, usually from 115 µM), usual class: inhibitors | actives 2.5% (n = 76,000); active means well fitted curve in the direction sought with a large enough effect; inconclusive means small, poorly fitted or top-dose-only effect, or another doubt; inactive means no such curve, though single readings can be large; an effect the other way counts as inactive or inconclusive; further: on the % scale 0 is the no-effect control and ±100 the full control effect; nearly all actives have a fitted effect of over 65% in size
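Luminescence read by CCD imager after adding enzyme (10nM final) to wells holding compound, titrated in qHTS. Substrates 10uM each D-luciferin and ATP; buffer 50mM Tris acetate pH 7.5, 10mM Mg acetate, Tween-20, BSA.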
NIH3T3 tox – NIH 3T3 cell cytotoxicity; AID 1345082; Potency, µM (series often up to 96.7 µM), inactives show at the top dose activity change, negative = cytotoxicity, most hits filed as inhibitors; NIH 3T3 viability, CellTiter-Glo ATP luminescence, 48-72 h; actives 4.3% (n = 94,000); active means well fitted curve in the direction sought with a large enough effect; inconclusive means small, poorly fitted or top-dose-only effect, or another doubt; inactive means no such curve, though single readings can be large; an effect the other way counts as inactive or inconclusive; further: on the % scale 0 is the no-effect control and ±100 the full control effect; nearly all actives have a fitted effect of over 55% in size
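Luminescent ATP readout (CellTiter-Glo, 10 min RT) after 48 or 72 hr compound exposure of NIH 3T3 cells seeded at 400 cells/well in 1536-well format; quantitative HTS.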
NPR1 antag cnf – hNpr1 antagonism, confirmation assay; shares compounds with hNpr1 antagonist; AID 1347044; HEK293 hNpr1 cGMP GloSensor luminescence, ANP-stimulated; Potency, µM (series often up to 57.6 µM), inactives show at the highest dose activity change, negative = inhibition, most hits filed as inhibitors; actives 76% (n = 1,400); further: nearly all actives have a fitted effect of over 70% in size
Npr2 selectivity – antagonizes human Npr2, subtype selectivity check | shares compounds with hNpr1 antagonist | HEK293 hNpr2 GloSensor cGMP luminescence, CNP-stimulated | Potency, µM (series often up to 57.6 µM), for inactives: at the highest dose activity change, negative = inhibition, most hits filed as inhibitors | actives 67% (n = 1,400); further: nearly all actives have a fitted effect of over 70% in size
Target sequence (P20594 whole entry, looked up): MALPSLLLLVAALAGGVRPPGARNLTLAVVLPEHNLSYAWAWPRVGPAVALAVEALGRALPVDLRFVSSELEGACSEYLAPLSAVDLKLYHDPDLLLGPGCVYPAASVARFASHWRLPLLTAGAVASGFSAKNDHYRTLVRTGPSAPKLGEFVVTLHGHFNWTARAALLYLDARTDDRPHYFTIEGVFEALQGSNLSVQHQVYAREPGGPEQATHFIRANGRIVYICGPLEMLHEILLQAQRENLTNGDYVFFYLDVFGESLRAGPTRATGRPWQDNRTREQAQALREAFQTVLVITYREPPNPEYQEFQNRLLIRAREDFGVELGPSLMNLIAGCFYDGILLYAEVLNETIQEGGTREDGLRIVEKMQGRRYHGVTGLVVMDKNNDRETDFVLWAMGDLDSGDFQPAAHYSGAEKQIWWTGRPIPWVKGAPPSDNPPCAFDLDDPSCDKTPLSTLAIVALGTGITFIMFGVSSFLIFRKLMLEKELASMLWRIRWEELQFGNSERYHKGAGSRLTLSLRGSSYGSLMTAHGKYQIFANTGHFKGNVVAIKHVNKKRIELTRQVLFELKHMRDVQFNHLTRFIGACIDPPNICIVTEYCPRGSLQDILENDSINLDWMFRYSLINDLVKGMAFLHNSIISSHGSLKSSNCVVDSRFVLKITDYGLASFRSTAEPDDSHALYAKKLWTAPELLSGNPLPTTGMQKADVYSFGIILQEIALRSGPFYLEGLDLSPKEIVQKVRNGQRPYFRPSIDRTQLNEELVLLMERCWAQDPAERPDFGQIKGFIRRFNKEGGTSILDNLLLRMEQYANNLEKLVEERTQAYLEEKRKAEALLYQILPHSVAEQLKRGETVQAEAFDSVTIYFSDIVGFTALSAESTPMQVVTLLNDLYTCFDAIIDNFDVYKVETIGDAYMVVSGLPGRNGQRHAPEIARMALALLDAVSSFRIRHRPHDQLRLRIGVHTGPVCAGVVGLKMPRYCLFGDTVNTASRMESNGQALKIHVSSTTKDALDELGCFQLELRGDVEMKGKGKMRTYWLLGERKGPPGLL
FLuc counter – inhibits firefly luciferase, false Npr1 antagonist flag. shares compounds with hNpr1 antagonist. Potency, µM (top dose mostly 57.6 µM), without a hit: at the top dose activity change, negative = inhibition, most hits filed as inhibitors. actives 0.7% (n = 1,400). AID 1347047. purified FLuc enzyme, luminescence, Km substrate; active means well fitted curve in the direction sought with a large enough effect; inconclusive means small, poorly fitted or top-dose-only effect, or another doubt; inactive means no such curve, though single readings can be large; an effect the other way counts as inactive or inconclusive; further: 0% is about no effect
GloSensor ctrl – reduces cGMP signal in GloSensor control cells; shares compounds with hNpr1 antagonist; HEK293 GloSensor cGMP, SNP-stimulated, luminescence; Potency, µM (series often up to 57.6 µM), inactives show top-dose activity change, negative = inhibition, usual class: inhibitors; actives 69% (n = 1,400); AID 1347051; further: on the % scale 0 is the no-effect control and ±100 the full control effect; nearly all actives have a fitted effect of over 70% in size
* hit, by the source's call; [ ] = remark or other dose. Unless noted, the call rests on the fitted dose curve. Potency means the concentration at half of the fitted maximal effect.

How did COc1ccc(CN2C[C@@H](CO)[C@H](NC(C)=O)C2)cc1Br do in these assays?
HEK cytotox: -3%; hNpr1 antagonist: 1%; FLuc inh: inactive; NIH3T3 tox: -9%

Results for CCN1c2cc(C(=O)Nc3ccc(OC)cc3)ccc2C(=O)N2CCCC21 (stereo unspecified) ?
HEK cytotox: 2%; hNpr1 antagonist: -13%; FLuc inh: inactive; NIH3T3 tox: 4%

What do the screens show for `CN1C(=O)CCC2(C(=O)O)CCCC=C12` (stereo unspecified)?
HEK cytotox: 5%; hNpr1 antagonist: 3%; FLuc inh: inactive; NIH3T3 tox: -8%

What do the screens show for `COc1ccc(CN2C=C(C(=O)OCc3noc(-c4ccc(C)c(C)c4)n3)C(C)=NS2(=O)=O)cc1`?
HEK cytotox: inconclusive; hNpr1 antagonist: inconclusive; FLuc inh: inactive; NIH3T3 tox: -25%

Results for O=C(Nc1ccc(Oc2ccccc2)cc1)O[C@@H]1CO[C@H]2[C@@H]1OC[C@@H]2NS(=O)(=O)c1ccc2ccccc2c1 ?
HEK cytotox: inconclusive; hNpr1 antagonist: inconclusive; FLuc inh: inactive; NIH3T3 tox: inconclusive; NPR1 antag cnf: 17µM*; Npr2 selectivity: 15µM*; FLuc counter: -13%; GloSensor ctrl: 11µM*

What do the screens show for `CC(C)N1CCN(C(=O)c2cc3n(n2)CC(c2ccc(Br)cc2)OC3)CC1` (stereo unspecified)?
HEK cytotox: inconclusive; hNpr1 antagonist: inconclusive; FLuc inh: inactive; NIH3T3 tox: inconclusive; NPR1 antag cnf: inconclusive; Npr2 selectivity: inconclusive; FLuc counter: 0%; GloSensor ctrl: inconclusive

Results for Cc1nn2c(c1-c1cccnc1N1CCOCC1)N(CC1CCOCC1)CCC2 ?
HEK cytotox: inconclusive; hNpr1 antagonist: inconclusive; FLuc inh: inactive; NIH3T3 tox: 35µM*; NPR1 antag cnf: inconclusive; Npr2 selectivity: inconclusive; FLuc counter: 5%[86.2 µM]; GloSensor ctrl: inconclusive

What do the screens show for `COc1ccc(-c2ccc(C(=O)NC3CCCCC3)c(Cl)c2)nn1`?
HEK cytotox: inconclusive; NIH3T3 tox: -30%

Results for Cc1ccccc1CN1CCCC2(Cc3ccccc3CNC2=O)C1 (stereo unspecified) ?
HEK cytotox: -12%; NIH3T3 tox: -2%

How did CN(C)c1cccc(NC(=O)Cc2c[nH]c3ncc(-c4cccnc4)cc23)c1 do in these assays?
HEK cytotox: inconclusive; hNpr1 antagonist: -25%[70.6 µM]; FLuc inh: inactive; NIH3T3 tox: inconclusive

Results for COCC(=O)N[C@H]1C[C@@H](Cc2cc(-c3ccc(F)cc3)on2)C1(C)C ?
HEK cytotox: inconclusive; hNpr1 antagonist: inconclusive; FLuc inh: inactive; NIH3T3 tox: inconclusive

Results for CCN1C(=O)Cc2ccccc2C1C(=O)NCc1ccccc1Br (stereo unspecified) ?
HEK cytotox: -19%; hNpr1 antagonist: -23%; FLuc inh: inactive; NIH3T3 tox: -6%; NPR1 antag cnf: -29%; Npr2 selectivity: inconclusive; FLuc counter: -14%; GloSensor ctrl: -9%

What do the screens show for `O=C(NCCCc1ccccc1)C1CCN(c2cc(C(F)(F)F)ncn2)CC1`?
HEK cytotox: inconclusive; hNpr1 antagonist: 11µM*; FLuc inh: inactive; NIH3T3 tox: inconclusive; NPR1 antag cnf: 22µM*; Npr2 selectivity: 19µM*; FLuc counter: -1%; GloSensor ctrl: 11µM*

How did Cc1cn2nnc(C(=O)NCc3ccc(C(C)C)cc3)c2c(=O)[nH]1 do in these assays?
HEK cytotox: inconclusive; hNpr1 antagonist: inconclusive; FLuc inh: inactive; NIH3T3 tox: inconclusive; NPR1 antag cnf: 27µM*; Npr2 selectivity: inconclusive; FLuc counter: 0%; GloSensor ctrl: 24µM*

Results for COc1cc(Cl)ccc1C(=O)N1CCC(Cc2nc(C(C)C)no2)CC1 ?
HEK cytotox: inconclusive; hNpr1 antagonist: -19%; FLuc inh: inactive; NIH3T3 tox: inconclusive

Results for COc1ccc(-c2noc([C@@H]3Cc4nc[nH]c4CN3Cc3ccccc3)n2)cc1 ?
HEK cytotox: inconclusive; hNpr1 antagonist: -2%[70.6 µM]; FLuc inh: inconclusive; NIH3T3 tox: inconclusive

Results for O=C(Cc1ccccc1Cl)N1CCN(C(=O)c2nnn3c2COC(c2ccc(F)cc2)C3)CC1 (stereo unspecified) ?
HEK cytotox: -7%; hNpr1 antagonist: -2%; FLuc inh: inactive; NIH3T3 tox: -23%

What do the screens show for `COc1ccc(C(=O)Nc2ccc3c(c2)CN(Cc2ccc(F)cc2)C(=O)C(C)O3)c(OC)c1` (stereo unspecified)?
HEK cytotox: 32µM*; hNpr1 antagonist: inconclusive; FLuc inh: inactive; NIH3T3 tox: inconclusive; NPR1 antag cnf: 24µM*; Npr2 selectivity: inconclusive; FLuc counter: 2%; GloSensor ctrl: 24µM*

How did CC1(C)[C@H](Cc2cc(CN3CCN(c4ccccc4)CC3)on2)C[C@@H]1NC(=O)NCc1ccccc1 do in these assays?
HEK cytotox: 25µM*; hNpr1 antagonist: 11µM*; FLuc inh: inactive; NIH3T3 tox: inconclusive; NPR1 antag cnf: 22µM*; Npr2 selectivity: inconclusive; FLuc counter: 7%; GloSensor ctrl: 17µM*

Results for c1ccc2ncc(CNC[C@H]3COCc4nc5ccccc5n43)cc2c1 ?
HEK cytotox: inconclusive; hNpr1 antagonist: 20µM*; FLuc inh: inactive; NIH3T3 tox: inconclusive; NPR1 antag cnf: 31µM*; Npr2 selectivity: 31µM*; FLuc counter: 1%[86.2 µM]; GloSensor ctrl: 28µM*

Results for COc1ccc(-c2cc(N3CCCN(C(=O)c4cccc(Cl)c4)CC3)n[nH]2)cc1 ?
HEK cytotox: inconclusive; hNpr1 antagonist: inconclusive; FLuc inh: inactive; NIH3T3 tox: inconclusive; NPR1 antag cnf: 24µM*; Npr2 selectivity: 14µM*; FLuc counter: 3%; GloSensor ctrl: -1%

What do the screens show for `O=C(Nc1cccc(C(F)(F)F)c1)c1nc2c(o1)CCN(Cc1ccccc1F)CC2`?
HEK cytotox: 63µM*; hNpr1 antagonist: inconclusive; FLuc inh: inactive; NIH3T3 tox: 50µM*; NPR1 antag cnf: inconclusive; Npr2 selectivity: inconclusive; FLuc counter: -27%[86.2 µM]; GloSensor ctrl: inconclusive
